Assay results taken from the supplement of paper PMC9694430.
Where a name gives a salt, the structure may show the parent alone.

Legend:
Assay in all cases: thermal shift delta Tm vs DMSO control; higher = stronger stabilization (binding)
Conditions in all cases: 12.5 µM; protein concentration 2 µM
[1] = tested on: LOC_OS04G57630-cb004
Method in brief: (§1)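 Heating from 25°C to 95°C at 0.05°C/s, fluorescence was recorded for 19.5 μl wells of 2 μM E. coli-expressed, purified rice kinase domain in 100 mM potassium phosphate pH 7.5, 150 mM NaCl, 10% glycerol and 5 × SYPRO Orange with compound in DMSO. Boltzmann fits gave melting temperatures for this differential scanning fluorimetry assay. The shift reported is the mean of three replicates against the DMSO-only protein.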

[2] = tested on: LOC_OS05G07850-cb002
Method in brief: as §1

[3] = tested on: LOC_OS05G16824-cb004
Method in brief: as §1

[4] = tested on: LOC_OS05G28520-cb001
Method in brief: as §1

[5] = tested on: LOC_OS05G30820-cb001
Method in brief: as §1

[6] = tested on: LOC_OS05G43570-cb004
Method in brief: as §1

[7] = tested on: LOC_OS06G16330-cb003
Method in brief: as §1

[8] = tested on: T1, LOC_OS06G22820-cb001
T1 sequence (whole entry): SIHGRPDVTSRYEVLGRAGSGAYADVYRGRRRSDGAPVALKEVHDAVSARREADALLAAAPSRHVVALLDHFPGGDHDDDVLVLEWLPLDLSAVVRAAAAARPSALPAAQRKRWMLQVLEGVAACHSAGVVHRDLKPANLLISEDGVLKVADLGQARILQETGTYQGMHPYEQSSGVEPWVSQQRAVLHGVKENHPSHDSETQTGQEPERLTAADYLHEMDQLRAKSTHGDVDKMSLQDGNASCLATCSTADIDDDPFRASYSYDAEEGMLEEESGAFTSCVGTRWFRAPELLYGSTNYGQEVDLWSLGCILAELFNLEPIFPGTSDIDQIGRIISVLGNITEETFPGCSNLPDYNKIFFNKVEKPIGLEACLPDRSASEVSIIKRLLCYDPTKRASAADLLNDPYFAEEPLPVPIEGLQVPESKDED
Method in brief: as §1

[9] = tested on: LOC_OS07G06570-cb004
Method in brief: as §1

[10] = tested on: LOC_OS07G07230-cb001
Method in brief: as §1
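Note: purified Escherichia coli-expressed rice kinase domain construct.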

Sequence of LOC_OS06G16330-cb003 (as listed by the source): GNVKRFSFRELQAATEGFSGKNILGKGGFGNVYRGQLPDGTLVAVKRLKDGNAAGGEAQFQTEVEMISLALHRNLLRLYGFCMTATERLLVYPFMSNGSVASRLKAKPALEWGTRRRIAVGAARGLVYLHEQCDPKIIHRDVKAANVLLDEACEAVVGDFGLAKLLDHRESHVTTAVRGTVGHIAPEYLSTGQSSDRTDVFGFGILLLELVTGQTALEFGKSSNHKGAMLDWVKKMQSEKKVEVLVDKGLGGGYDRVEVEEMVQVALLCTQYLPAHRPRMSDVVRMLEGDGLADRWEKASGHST

Compound	thermal shift delta Tm [1]	thermal shift delta Tm [2]	thermal shift delta Tm [3]	thermal shift delta Tm [4]	thermal shift delta Tm [5]	thermal shift delta Tm [6]	thermal shift delta Tm [7]	thermal shift delta Tm [8]	thermal shift delta Tm [9]	thermal shift delta Tm [10]
CC(=O)Nc1nc(C)c(-c2ccc(Cl)c(S(=O)(=O)NCCO)c2)s1	0.23 °C	4.94 °C	0.69 °C	0.59 °C	0.4 °C	0.87 °C	0.63 °C	0.43 °C	0.81 °C	-0.01 °C
N#Cc1cccc(-c2c[nH]c3ncnc(N4CCOCC4)c23)c1	0.05 °C	12.3 °C	1 °C	0.3 °C	0.46 °C	0.26 °C	3.82 °C	0.53 °C	0.63 °C	0.58 °C
Cc1ccc(NC(=O)c2ccc(CN3CCN(C)CC3)cc2)cc1Nc1nccc(-c2cccnc2)n1 [Imatinib Mesylate (STI571)]	0.35 °C	2.65 °C	0.21 °C	0.58 °C	0.32 °C	0.49 °C	0.2 °C	0.68 °C	1.07 °C	0.85 °C
Cc1nc(Nc2ncc(C(=O)Nc3c(C)cccc3Cl)s2)cc(N2CCN(CCO)CC2)n1 [Dasatinib]	2.57 °C	4.35 °C	5.06 °C	1.02 °C	0.42 °C	0.75 °C	1.61 °C	0.79 °C	1.03 °C	1.1 °C
C[C@H]1[C@H](C)CC[C@]2(C(=O)O)CC[C@]3(C)C(=CC[C@@H]4[C@@]5(C)C[C@@H](O)[C@H](O)[C@@](C)(CO)[C@@H]5CC[C@]43C)[C@H]12 [Asiatic Acid]	0.45 °C	0.11 °C	-3.69 °C	0.47 °C	0.73 °C	1.08 °C	-0.23 °C	0.71 °C	0.82 °C	0.24 °C
COc1ccc(/C=C/C(=O)C2(C(=O)/C=C/c3ccc(OC)c(OC)c3)CCCCC2)cc1OC	-0.06 °C	0.62 °C	-3.56 °C	0.12 °C	0.75 °C	0.25 °C	-0.37 °C	0.49 °C	2.62 °C	0.7 °C
CNC(=O)c1cc(COc2nnc(Nc3ccc(Cl)cc3)c3ccoc23)ccn1 [Telatinib]	0.3 °C	0.35 °C	-3.58 °C	0.37 °C	0.56 °C	0.21 °C	-0.23 °C	0.39 °C	0.17 °C	0.1 °C
Nc1ncnc2n[nH]c(Nc3ccc(F)cc3)c12	-0.19 °C	8.51 °C	1.59 °C	0.61 °C	0.77 °C	0.52 °C	2.45 °C	0.73 °C	1.75 °C	0.82 °C
CCN(CC)CCNC(=O)c1c(C)[nH]c(/C=C2\C(=O)Nc3ccc(F)cc32)c1C [Sunitinib Malate]	4.24 °C	8.46 °C	13.1 °C	1.41 °C	0.86 °C	0.2 °C	7.74 °C	0.19 °C	0.48 °C	0.56 °C
O=C(Nc1cnn2ccc(N3CCC[C@@H]3c3cc(F)ccc3F)nc12)N1CC[C@H](O)C1 [Larotrectinib (LOXO-101) sulfate]	-0.61 °C	5.23 °C	0.04 °C	0.01 °C	0.53 °C	0.03 °C	2.16 °C	0.35 °C	0.63 °C	0.56 °C
COc1cc(CCc2cc(NC(=O)c3ccc(N4CC(C)NC(C)C4)cc3)n[nH]2)cc(OC)c1 (stereo not given)	2.33 °C	3.41 °C	4.73 °C	6.65 °C	0.59 °C	0.4 °C	2.54 °C	0.35 °C	0 °C	-0.08 °C
c1ccc(-c2[nH]ncc2-c2ccnc3ccccc23)nc1	0.26 °C	3.02 °C	0.42 °C	0.19 °C	0.24 °C	0.65 °C	-2.93 °C	0.08 °C	0.81 °C	0.53 °C
CN1C(=O)[C@@H](NC(=O)c2n[nH]c(Cc3ccccc3)n2)COc2ccccc21	0.41 °C	0.32 °C	2.34 °C	-0.04 °C	0.15 °C	0.36 °C	0.02 °C	0.48 °C	1.77 °C	0.47 °C
Cc1ccc(C(=O)Nc2ccc(Oc3cc4cnn(C)c4cc3-c3cn[nH]c3)c(F)c2)c(=O)n1-c1ccc(F)cc1	1.06 °C	12.9 °C	0.64 °C	0.91 °C	0.24 °C	1.08 °C	5.02 °C	1.28 °C	1.37 °C	-0.23 °C
O=C(Nc1ccc(-c2ccnc(Nc3ccc(N4CCOCC4)cc3)n2)cc1)C1CCCN1 (stereo not given)	0.39 °C	8.89 °C	-1.75 °C	0.58 °C	0.48 °C	0.34 °C	2.94 °C	0.34 °C	1.36 °C	0.39 °C
COc1cc(OC)cc(N(CCNC(C)C)c2ccc3ncc(-c4cnn(C)c4)nc3c2)c1	0.11 °C	3.45 °C	-0.05 °C	0 °C	0.18 °C	0.08 °C	0.79 °C	0.32 °C	1.94 °C	0.52 °C
Nc1nc2cc(-c3ccc4ncc(C(=O)N5CCOCC5)n4c3)ccc2o1 [Serabelisib (INK-1117,MLN-1117,TAK-117)]	0.92 °C	2.64 °C	6.24 °C	0.55 °C	0.04 °C	0.35 °C	0.24 °C	0.5 °C	1.85 °C	0.61 °C
C1=N/C2=N/c3ccc(OCCN4CCCC4)c(c3)COC/C=C/COCc3cccc(c3)C(=C1)N2 [Pacritinib (SB1518)]	4.36 °C	12.8 °C	7.5 °C	3.33 °C	0.55 °C	0.68 °C	10.1 °C	0.41 °C	1.64 °C	0.85 °C
